Measurements published in ChEMBL document CHEMBL2218924, “A broad activity screen in support of a chemogenomic map for kinase signalling research and drug discovery” (Biochem J, 2013).

Legend:
[1] = target: Vascular endothelial growth factor receptor 3 (Homo sapiens) (UniProt P35916); settings: at 10 µM
[2] = target: Macrophage colony-stimulating factor 1 receptor (Homo sapiens) (UniProt P07333); settings: at 1 µM
[3] = target: Macrophage colony-stimulating factor 1 receptor (Homo sapiens) (UniProt P07333); settings: at 10 µM
[4] = target: Tyrosine-protein kinase Fyn (Homo sapiens) (UniProt P06241); settings: at 1 µM
Tyrosine-protein kinase Fyn (Homo sapiens), sequence (P06241 2-537 limits assumed): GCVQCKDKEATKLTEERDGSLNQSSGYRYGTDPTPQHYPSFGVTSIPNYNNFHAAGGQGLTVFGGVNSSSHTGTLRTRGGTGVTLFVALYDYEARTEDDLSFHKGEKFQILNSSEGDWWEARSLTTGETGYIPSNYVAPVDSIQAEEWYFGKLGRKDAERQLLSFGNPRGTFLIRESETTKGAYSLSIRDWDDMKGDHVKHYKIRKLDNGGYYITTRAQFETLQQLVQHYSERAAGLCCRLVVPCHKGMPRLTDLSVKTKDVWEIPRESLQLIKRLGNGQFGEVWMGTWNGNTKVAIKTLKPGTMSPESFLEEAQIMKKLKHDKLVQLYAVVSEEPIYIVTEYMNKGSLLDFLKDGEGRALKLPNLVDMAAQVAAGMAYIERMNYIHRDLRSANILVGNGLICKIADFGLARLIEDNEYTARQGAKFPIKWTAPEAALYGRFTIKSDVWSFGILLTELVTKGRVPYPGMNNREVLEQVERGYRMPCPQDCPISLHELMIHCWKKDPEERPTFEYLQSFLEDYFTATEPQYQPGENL

[5] = target: Tyrosine-protein kinase Fyn (Homo sapiens) (UniProt P06241); settings: at 10 µM
[6] = target: T1, Mitogen-activated protein kinase kinase kinase kinase 2 (Homo sapiens) (UniProt Q12851); settings: at 1 µM
T1 sequence (whole entry): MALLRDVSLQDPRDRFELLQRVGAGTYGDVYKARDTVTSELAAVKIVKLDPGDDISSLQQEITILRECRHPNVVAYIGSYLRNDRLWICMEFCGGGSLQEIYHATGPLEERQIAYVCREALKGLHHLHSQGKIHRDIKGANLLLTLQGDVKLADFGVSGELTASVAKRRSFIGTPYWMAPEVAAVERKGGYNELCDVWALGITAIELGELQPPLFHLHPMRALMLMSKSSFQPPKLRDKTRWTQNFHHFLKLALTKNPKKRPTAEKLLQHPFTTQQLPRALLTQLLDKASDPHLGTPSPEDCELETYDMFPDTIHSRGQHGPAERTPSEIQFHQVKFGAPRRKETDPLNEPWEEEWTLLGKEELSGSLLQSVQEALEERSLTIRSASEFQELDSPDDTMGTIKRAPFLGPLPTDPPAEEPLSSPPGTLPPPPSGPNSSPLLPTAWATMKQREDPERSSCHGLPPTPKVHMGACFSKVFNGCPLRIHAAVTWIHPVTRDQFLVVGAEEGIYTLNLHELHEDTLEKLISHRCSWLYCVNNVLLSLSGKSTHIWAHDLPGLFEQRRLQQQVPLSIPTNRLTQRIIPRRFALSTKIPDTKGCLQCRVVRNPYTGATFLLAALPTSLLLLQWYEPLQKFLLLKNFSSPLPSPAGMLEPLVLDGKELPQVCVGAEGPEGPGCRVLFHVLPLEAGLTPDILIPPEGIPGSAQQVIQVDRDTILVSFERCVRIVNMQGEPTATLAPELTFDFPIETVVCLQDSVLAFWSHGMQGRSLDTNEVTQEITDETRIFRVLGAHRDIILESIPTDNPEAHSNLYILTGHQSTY

[7] = target: T1, Mitogen-activated protein kinase kinase kinase kinase 2 (Homo sapiens); settings: at 10 µM
[8] = target: G protein-coupled receptor kinase 5 (Homo sapiens) (UniProt P34947); settings: at 10 µM
G protein-coupled receptor kinase 5 (Homo sapiens), sequence (P34947 whole entry, looked up): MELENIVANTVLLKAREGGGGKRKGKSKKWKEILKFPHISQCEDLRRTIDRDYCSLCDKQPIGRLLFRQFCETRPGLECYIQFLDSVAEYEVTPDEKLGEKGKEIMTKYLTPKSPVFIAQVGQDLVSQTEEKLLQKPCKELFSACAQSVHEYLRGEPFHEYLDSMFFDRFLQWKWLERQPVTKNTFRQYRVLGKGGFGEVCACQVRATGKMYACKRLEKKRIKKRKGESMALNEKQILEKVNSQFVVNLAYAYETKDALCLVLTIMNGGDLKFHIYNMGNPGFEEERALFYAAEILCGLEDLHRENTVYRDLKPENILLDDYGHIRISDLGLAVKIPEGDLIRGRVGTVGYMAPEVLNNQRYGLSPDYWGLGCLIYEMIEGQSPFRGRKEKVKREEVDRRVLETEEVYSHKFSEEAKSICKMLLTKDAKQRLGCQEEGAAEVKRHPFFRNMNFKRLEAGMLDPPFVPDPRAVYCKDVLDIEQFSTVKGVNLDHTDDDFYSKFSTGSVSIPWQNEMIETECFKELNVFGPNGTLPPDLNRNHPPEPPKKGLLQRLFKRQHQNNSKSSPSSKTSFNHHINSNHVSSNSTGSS

[9] = target: G protein-coupled receptor kinase 6 (Homo sapiens) (UniProt P43250); settings: at 10 µM
G protein-coupled receptor kinase 6 (Homo sapiens), sequence (P43250 whole entry, looked up): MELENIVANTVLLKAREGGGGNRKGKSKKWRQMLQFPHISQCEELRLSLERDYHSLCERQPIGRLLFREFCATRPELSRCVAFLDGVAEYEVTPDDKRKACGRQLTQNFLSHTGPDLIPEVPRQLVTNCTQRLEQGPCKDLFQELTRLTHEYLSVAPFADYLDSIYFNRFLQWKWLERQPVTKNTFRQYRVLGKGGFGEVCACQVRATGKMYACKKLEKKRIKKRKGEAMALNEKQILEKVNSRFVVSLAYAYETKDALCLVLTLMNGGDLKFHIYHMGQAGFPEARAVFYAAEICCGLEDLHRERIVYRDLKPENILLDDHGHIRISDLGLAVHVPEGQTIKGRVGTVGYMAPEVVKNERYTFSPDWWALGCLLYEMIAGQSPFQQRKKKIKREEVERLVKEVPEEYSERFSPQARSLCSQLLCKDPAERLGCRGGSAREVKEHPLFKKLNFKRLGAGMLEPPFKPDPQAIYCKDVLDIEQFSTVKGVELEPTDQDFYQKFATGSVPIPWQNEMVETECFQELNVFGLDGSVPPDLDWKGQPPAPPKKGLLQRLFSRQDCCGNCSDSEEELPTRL

[10] = target: T2, Rhodopsin kinase GRK7 (Homo sapiens) (UniProt Q8WTQ7); settings: at 1 µM
T2 sequence (whole entry): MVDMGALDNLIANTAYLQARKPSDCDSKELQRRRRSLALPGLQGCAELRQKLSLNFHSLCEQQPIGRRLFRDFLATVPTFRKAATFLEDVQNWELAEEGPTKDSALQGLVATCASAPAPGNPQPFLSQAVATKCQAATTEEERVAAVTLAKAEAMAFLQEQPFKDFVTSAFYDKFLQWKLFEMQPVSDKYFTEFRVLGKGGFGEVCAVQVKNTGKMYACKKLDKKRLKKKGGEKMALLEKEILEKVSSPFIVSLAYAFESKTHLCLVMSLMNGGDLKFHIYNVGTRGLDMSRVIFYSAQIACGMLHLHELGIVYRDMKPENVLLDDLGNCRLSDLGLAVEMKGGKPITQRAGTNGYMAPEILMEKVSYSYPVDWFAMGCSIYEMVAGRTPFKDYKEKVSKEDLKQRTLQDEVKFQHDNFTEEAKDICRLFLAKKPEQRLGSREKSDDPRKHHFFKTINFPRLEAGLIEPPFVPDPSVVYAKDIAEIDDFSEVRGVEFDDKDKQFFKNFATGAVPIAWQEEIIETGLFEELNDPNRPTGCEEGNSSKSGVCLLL

Macrophage colony-stimulating factor 1 receptor (Homo sapiens), sequence (P07333 whole entry): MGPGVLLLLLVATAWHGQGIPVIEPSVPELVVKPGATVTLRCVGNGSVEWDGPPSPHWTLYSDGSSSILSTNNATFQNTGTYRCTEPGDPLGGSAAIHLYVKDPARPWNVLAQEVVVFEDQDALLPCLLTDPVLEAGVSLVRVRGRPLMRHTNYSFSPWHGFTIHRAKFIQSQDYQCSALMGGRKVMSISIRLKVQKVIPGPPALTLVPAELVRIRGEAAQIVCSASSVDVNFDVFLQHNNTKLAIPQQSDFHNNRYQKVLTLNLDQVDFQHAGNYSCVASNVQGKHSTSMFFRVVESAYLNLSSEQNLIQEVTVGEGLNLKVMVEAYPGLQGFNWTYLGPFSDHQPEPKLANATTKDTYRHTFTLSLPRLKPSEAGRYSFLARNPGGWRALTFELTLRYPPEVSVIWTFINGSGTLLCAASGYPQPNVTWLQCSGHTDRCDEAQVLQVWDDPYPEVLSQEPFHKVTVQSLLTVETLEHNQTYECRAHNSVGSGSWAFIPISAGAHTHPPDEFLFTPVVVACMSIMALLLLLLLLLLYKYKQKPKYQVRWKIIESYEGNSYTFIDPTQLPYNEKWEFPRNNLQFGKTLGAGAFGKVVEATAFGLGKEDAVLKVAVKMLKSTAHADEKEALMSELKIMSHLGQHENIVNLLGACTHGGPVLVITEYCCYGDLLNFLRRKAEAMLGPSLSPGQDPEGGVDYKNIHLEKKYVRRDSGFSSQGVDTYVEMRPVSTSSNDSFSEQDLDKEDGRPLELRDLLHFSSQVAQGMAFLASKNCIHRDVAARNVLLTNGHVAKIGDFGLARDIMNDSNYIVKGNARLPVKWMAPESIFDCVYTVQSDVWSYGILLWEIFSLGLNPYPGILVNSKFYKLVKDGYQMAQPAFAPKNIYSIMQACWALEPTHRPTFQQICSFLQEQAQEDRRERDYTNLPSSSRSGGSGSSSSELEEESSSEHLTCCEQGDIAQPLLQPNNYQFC
Vascular endothelial growth factor receptor 3 (Homo sapiens), sequence (P35916 whole entry): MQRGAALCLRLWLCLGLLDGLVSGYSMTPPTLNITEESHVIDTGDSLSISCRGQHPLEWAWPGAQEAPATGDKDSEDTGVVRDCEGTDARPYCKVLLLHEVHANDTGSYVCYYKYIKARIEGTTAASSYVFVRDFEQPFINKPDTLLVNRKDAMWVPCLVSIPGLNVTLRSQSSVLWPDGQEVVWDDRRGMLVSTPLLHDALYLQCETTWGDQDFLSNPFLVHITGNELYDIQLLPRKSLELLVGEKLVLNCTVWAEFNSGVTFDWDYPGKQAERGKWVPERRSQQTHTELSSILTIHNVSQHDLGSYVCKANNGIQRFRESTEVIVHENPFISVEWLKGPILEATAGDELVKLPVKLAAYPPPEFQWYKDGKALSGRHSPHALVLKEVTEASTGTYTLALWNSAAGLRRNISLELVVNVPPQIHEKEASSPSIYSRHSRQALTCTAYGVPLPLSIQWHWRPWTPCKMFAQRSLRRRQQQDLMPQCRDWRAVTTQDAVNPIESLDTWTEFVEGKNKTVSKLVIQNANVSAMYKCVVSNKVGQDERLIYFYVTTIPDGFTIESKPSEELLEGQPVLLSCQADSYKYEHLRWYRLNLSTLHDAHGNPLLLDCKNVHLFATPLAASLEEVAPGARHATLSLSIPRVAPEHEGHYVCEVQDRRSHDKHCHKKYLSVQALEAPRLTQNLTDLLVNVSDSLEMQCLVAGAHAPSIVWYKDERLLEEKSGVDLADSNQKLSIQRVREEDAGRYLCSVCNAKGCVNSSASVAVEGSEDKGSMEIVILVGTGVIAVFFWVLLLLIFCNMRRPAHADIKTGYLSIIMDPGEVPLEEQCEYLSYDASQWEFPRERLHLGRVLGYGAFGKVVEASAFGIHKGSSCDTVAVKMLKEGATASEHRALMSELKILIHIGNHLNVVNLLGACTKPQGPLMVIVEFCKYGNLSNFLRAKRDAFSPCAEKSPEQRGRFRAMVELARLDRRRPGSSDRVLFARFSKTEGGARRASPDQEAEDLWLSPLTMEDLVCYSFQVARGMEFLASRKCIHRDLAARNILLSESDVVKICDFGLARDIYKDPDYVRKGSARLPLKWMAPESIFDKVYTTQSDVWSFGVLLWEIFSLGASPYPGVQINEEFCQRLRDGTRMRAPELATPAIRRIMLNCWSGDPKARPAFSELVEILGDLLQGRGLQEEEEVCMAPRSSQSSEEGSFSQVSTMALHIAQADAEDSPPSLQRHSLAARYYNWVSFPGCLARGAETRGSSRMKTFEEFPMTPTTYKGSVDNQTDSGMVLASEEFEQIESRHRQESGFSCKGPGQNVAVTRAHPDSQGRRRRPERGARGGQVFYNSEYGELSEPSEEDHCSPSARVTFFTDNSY

| SMILES | residual activity [1] | residual activity [2] | residual activity [3] | residual activity [4] | residual activity [5] | residual activity [6] | residual activity [7] | residual activity [8] | residual activity [9] | residual activity [10] |
| --- | --- | --- | --- | --- | --- | --- | --- | --- | --- | --- |
| O=C1Nc2cc(Br)ccc2/C1=C1/Nc2ccccc2/C1=N\O | 1% | 5% | 8% | 1% | 2% | 16% | 25% | 98% | 86% | 94% |
| O=C1NC(=O)c2c1c1c3ccccc3[nH]c1c1[nH]c3cc(Br)ccc3c21 | 3% | 78% | 68% | 85% | 62% | 88% | 74% | 89% | 89% | 96% |
| N#CCCc1ccc2c(c1)-c1[nH]c3ccc([N+](=O)[O-])cc3c1CC(=O)N2 | 2% | 24% | 19% | 17% | 1% | 2% | 2% |  |  |  |
| COc1ccc(OC)c2c(=S)c3ccccc3[nH]c12 | 60% | 84% | 62% | 83% | 90% | 90% | 80% | 97% | 80% | 84% |
| Cc1cc2ncc(-c3ccccc3)nc2cc1C | 26% | 36% | 6% | 98% | 27% | 98% | 90% | 102% | 101% | 102% |
| c1ccc2c(-c3ccncc3)c[nH]c2c1 | 60% | 110% | 92% | 89% | 78% | 86% | 50% | 97% | 83% | 96% |
| Nc1nc(Nc2ccc(S(N)(=O)=O)cc2)nn1C(=S)Nc1c(F)cccc1F | -1% | 5% | 0% | 6% | -1% | 1% | -1% | 30% |  |  |
| Cn1cnc2cc3c(Nc4cccc(Br)c4)ncnc3cc21 | 8% | 94% | 37% | 67% | 34% | 86% | 70% | 93% | 96% | 100% |
| CO[C@@H]1[C@H](N(C)C(=O)c2ccccc2)C[C@H]2O[C@]1(C)n1c3ccccc3c3c4c(c5c6ccccc6n2c5c31)C(=O)NC4 | 3% | 0% | 1% | 6% | 10% | 4% | 0% | 74% | 70% | 8% |
| CN(C)c1ccc(/C=C2\C(=O)Nc3ccccc32)cc1 | 1% | 8% | 2% | 83% | 56% | 83% | 25% | 86% | 90% | 96% |
| CCOc1cc2ncnc(Nc3cccc(Br)c3)c2cc1OCC | 4% | 73% | 27% | 26% | 4% | 78% | 39% | 84% | 90% | 94% |
| Cc1nc2cc3nc(-c4cccs4)cnc3cc2n1C | 2% | 52% | 8% | 103% | 69% | 110% | 85% | 77% | 92% | 113% |
| CC(C)n1cnc2c(NCc3ccccc3)nc(NCCCO)nc21 | 68% | 101% | 77% | 93% | 1% | 87% | 75% | 93% | 87% | 94% |
| CO[C@H]1[C@@H](OC)C[C@H](C)[C@@H](OC)C2=CC(=O)C=C(NC(=O)/C(C)=C/C=C/[C@H](OC)[C@@H](OC(N)=O)/C(C)=C/[C@@H]1C)C2=O | 89% | 131% | 112% | 88% | 96% | 92% | 81% | 102% | 89% | 100% |
| Nc1n[nH]c2nnc(-c3c(-c4ccccc4)nn4ccccc34)cc12 | 23% | 67% | 28% | 71% | 52% | 67% | 24% | 99% | 89% | 83% |
| O=C1Nc2ccccc2/C1=C1/Nc2ccccc2/C1=N\OCCC(O)CO (stereo not given) | 0% | 1% | 1% | -1% | 2% | 20% | 4% | 63% | 72% | 60% |
| COc1cc2ncnc(Nc3ccc(O)c(Br)c3)c2cc1OC | 2% | 63% | 22% | 49% | 9% | 52% | 18% | 89% | 78% | 75% |
